Hit rate of the full screen: of about 360,000 compounds, about 1,100 (0.31%) were called active. Many of the other results were omitted from the sample, so actives are more common in it than they were. Values without a mark were called inactive. No stated cut-off is given here; in the data, active means activity change below about -80%; inconclusive means mostly about -51% to -80%; inactive means weaker than that.
On the % scale 0 is the no-effect control and ±100 the full control effect.

The target of the assay is RAC-alpha serine/threonine-protein kinase (Homo sapiens) (UniProt P31749). Put plainly: HTS Assay for Inhibitors of Akt Phophorylation: Primary Screen. To be noted: Neuro2A IGF-stimulated pAkt S473 HTRF, 20 min; at 50 µM, active compounds read low. In a few lines: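 Single-point screen (50 µM final compound) in Neuro2A cells stimulated 20 min with 6 nM IGF at 37 deg C. After lysis, Ser473-phosphorylated Akt read by HTRF (ex 330 nm, em 615/665 nm) as the 665/615 ratio.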
(TR-FRET usually uses a lanthanide donor and a delayed reading to cut background.)
Turning to `Nc1nnc(SCn2nnc3ccccc3c2=O)s1`, the activity change entry was “inactive”. To `O=C(Nc1ncc2c(n1)-c1ccccc1OC2)c1ccc(Cl)cc1` belongs -120% (active); to `COc1ccc(C(=O)C(OP(=O)(OC)OC)c2ccccc2OC)cc1` (stereo unspecified), “inactive”. To `Nc1nc(C23CC4CC(CC(C4)C2)C3)cs1` belongs “inactive”. On to `Cn1cnc(S(=O)(=O)N2C[C@@H](O)COC[C@@H]3O[C@H](CC(=O)NC4CCC4)CC[C@H]32)c1`, for which the activity change result was “inactive”. To `COc1ccc(OC)c(NC(=O)Cc2cccs2)c1` belongs “inactive”. Regarding `CC(=O)C[C@@H]1OC[C@H](CO)N1S(=O)(=O)c1ccc(C)cc1`, the activity change entry is “inactive”. Consider `N#Cc1ccc(C(C(=O)NCc2ccccc2)n2c(=O)c(-c3ccco3)nc3ccccc32)cc1` (stereo unspecified), for which the activity change result is “inactive”.

For `CC(=O)Cc1nsc(NC(=O)c2csc3c2CCCC3)n1`, the activity change was -104% (active). Turning to `CC(C)(C)NC(=O)C(CCc1ccccc1)n1c(=O)c(-c2ccccc2)nc2ccccc21` (stereo unspecified), the activity change result is “inactive”. Consider `C=CCNC(=O)CCCC(=O)NCC=C`, for which the activity change was -102% (active). In the case of `Cc1cccc(N(C(=O)c2csnn2)C(C(=O)NCc2ccccc2)c2ccncc2)c1` (stereo unspecified) it was “inactive”. To `COC(=O)c1nc(NC(=O)c2ccc(Cl)cc2)n[nH]1` belongs “inactive”; to `Cn1cccc1C(=O)N1CCc2ccccc2C1`, “inactive”; to `Cc1cc(-c2ccccc2)nc(N2CCC(C(=O)NC34CC5CC(CC(C5)C3)C4)CC2)n1`, -97.3% (active). On to `CCOC(=O)C1C(C)C(C(C)(C)C)N(S(=O)(=O)c2ccc(C)cc2)C1c1ccccc1` (stereo unspecified), for which the activity change result is “inactive”. In the case of `Cc1ccccc1NC(=O)CSC(=O)c1ccccc1` it was “inactive”; in that of `O=C(COC(=O)Cc1ccc(Cl)cc1Cl)NCc1ccco1`, “inactive”; in that of `Cc1cccc(-n2c(Cc3cc(=O)[nH]c(=O)[nH]3)nnc2SC(C)C)c1`, “inactive”. With `CCOC(=O)[C@]12CCCC=C1N(CCC1=CCCCC1)C(=O)[C@H](CC(=O)NCCCOC)C2`, the activity change result is “inactive”. For `COc1ccc(N2C(=O)CCC(C(=O)N(C)C3CCCCC3)C2c2ccc(OC)c(OC)c2)cc1` (stereo unspecified), the activity change result was “inactive”.

For `Nc1ccc(N=Nc2ccccc2Cl)c(N)n1`, the activity change result was “inactive”. In the case of `CCC(c1nnnn1C1CCCC1)N(Cc1cccs1)Cc1cc2cccc(C)c2[nH]c1=O` (stereo unspecified) it was -108% (active); in that of `CCOC(=O)CN(C(=O)CN1CCOCC1)c1ccc(Br)cc1`, 1.02%.

Take `CCCCCn1nnnc1-c1nc2cc3ccccc3cc2[nH]c1=O`: the activity change result was “inactive”. To `O=C(NNC(=O)C1CCN(c2ncccn2)CC1)c1ccccc1` belongs “inactive”; to `CCC(C(=O)Nc1c(C)cccc1C)n1c(-c2cc(C)cs2)nc2ccccc21` (stereo unspecified), “inactive”; to `NC(=NC(=O)c1ccccc1)N1CCOCC1`, “inactive”. For `CCOc1ccc2c(c1)cc(CN(C(=O)CC)C1CCCCC1)c1nnnn12`, the activity change was 1.69%.

Take `CC(NC(=O)C(=O)Nc1nccs1)c1ccccc1` (stereo unspecified): the activity change entry is “inactive”. In the case of `Cc1ccc(Nc2nc(-c3ccc(O)cc3O)cs2)nc1` it was “inactive”. `CC1CCCCC1NC(=O)CCS(=O)(=O)c1cccc2nonc12` (stereo unspecified): the activity change was -123% (active). With `O=C(O)CCSc1nnc(-c2ccccc2)n1-c1ccccc1`, the activity change was -109% (active). Take `CC1(C(=O)NCc2ccccc2)CSCC(=O)N1CCCN1CCOCC1` (stereo unspecified): the activity change result was “inactive”. Take `CCOC(=O)c1cc2cc(C)ccc2[nH]1`: the activity change result was “inactive”.

Regarding `O=C(c1c(F)cccc1Cl)N1CCN(c2ccccn2)CC1`, the activity change entry is “inactive”.

For the compound `FC(F)(F)c1cccc(-c2nc3ccccc3n2C(c2ccccc2)c2nc3ccccc3[nH]2)c1` (stereo unspecified), the activity change entry is “inactive”. To `COc1cc(OC)cc(/C(N)=N/O)c1` belongs “inactive”. Turning to `Cc1nonc1NC(=O)CSc1nc2ccccc2cc1C#N`, the activity change result is “inactive”. For the compound `CC(C)(C)NC(=O)C(c1ccncc1)N(C(=O)CNC(=O)c1ccco1)c1ccc2c(c1)OCO2` (stereo unspecified), the activity change was -97.2% (active).

On to `N#Cc1nc(COc2ccc(Cl)cc2)oc1N1CCCC1`, for which the activity change entry is “inactive”. To `CCOC(=O)C=Cc1ccc(C(=O)OCC)[nH]1` belongs “inactive”; to `CCN(C(=O)CSc1ncnc2c1cnn2-c1ccccc1)C1CCS(=O)(=O)C1` (stereo unspecified), “inactive”. In the case of `Cc1cccc(OCc2nnc(SCn3nnc4ccccc4c3=O)o2)c1` it was -101% (active); in that of `O=C(CCCn1c(=O)oc2ccccc21)Nc1cccnc1`, 5.91%. With `CC(C)c1cc(Cn2c3ccccc3c(=O)n2C(C)Cn2cc(C3CC3)nn2)on1` (stereo unspecified), the activity change result is “inactive”. In the case of `O=C1c2oc3ccccc3c(=O)c2C(c2cccc(O)c2)N1c1ccccn1` (stereo unspecified) it was “inactive”.

Regarding `CO[C@@H]1CN(C)C(=O)c2cc(NC(=O)C3CC3)ccc2OC[C@H](C)N(C(=O)CN2CCOCC2)C[C@@H]1C`, the activity change entry was “inactive”. To `CC1(C(=O)Nc2ccc3c(c2)OCCO3)CN(S(C)(=O)=O)CC(=O)N1Cc1cccc(F)c1` (stereo unspecified) belongs “inactive”.

Take `COC(=O)C1(C(=O)OC)C[C@H](c2ccccc2)N(Cc2ccccc2OC)[C@@H]1c1ccccc1`: the activity change entry was “inactive”. In the case of `COc1ccc(-c2nc3ccccc3n2CCC(C)C)cc1OC` it was -7.53%; in that of `Cc1ccc(C)c(NC(=O)COC(=O)c2nn(C)c(=O)c3ccccc23)c1`, “inactive”; in that of `COCCN1C(=O)c2oc3c(C)cc(C)cc3c(=O)c2C1c1cccc(O)c1` (stereo unspecified), -117% (active). In the case of `CCC(C)N(C(=O)CSc1ncnc2c1cnn2-c1ccccc1)C1CCS(=O)(=O)C1` (stereo unspecified) it was “inactive”; in that of `O=C(COC(=O)c1ccccc1O)NCc1ccco1`, “inactive”. In the case of `COC(=O)C1=CN(c2c(C)cc(C)cc2C)C(N)=C(C#N)C1c1cccc(F)c1` (stereo unspecified) it was “inactive”.

(Values after PubChem BioAssay AID651550 (National Center for Advancing Translational Sciences (NCATS), 2012).)
